# From PubChem BioAssay
# A selection: hits, their analogues and other compounds. The true share with any hit is near 9.2%.
# Lamin A splicing = qHTS Assay for Modulators of Lamin A Splicing; HeLa LMNA splicing GFP/RFP minigene ratio, 48 h; AID 1487, 2009; Potency, µM (highest dose often 46.1 µM), hits mostly inhibitors; actives 0.01% (n = 200,000); active = well fitted inhibition curve with a large enough effect in the signal ratio, with a control signal flat, not every such curve was filed as active; inconclusive = small, poorly fitted or top-dose-only effect, or effect the other way, or a change in a side signal; the % refers to the signal ratio
#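 S3 HeLa stable clones carrying a lamin A-EGFP splicing minigene plus DsRed2 were seeded at 600 cells/well in Opti-MEM with 2% FBS, pin-dosed and incubated 48 h at 37°C. Acumen cytometry (488 nm) gave the GFP/RFP total-intensity ratio.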
# HttQ103 aggreg = qHTS Multiplex Assay to Identify Dual Action Probes in a Cell Model of Huntington: Aggregate Formation (GFP) | actives 1.1% (n = 220,000) | PC12 HttQ103-GFP aggregates, Acumen cytometry, 40 h | Potency, µM (doses to about 46.1 µM), hits mostly inhibitors; active = well fitted curve in the direction sought with a large enough effect; inconclusive = small, poorly fitted or top-dose-only effect, or another doubt; inactive = no such curve, though single readings can be large; an effect the other way counts as inactive or inconclusive; note: nearly all actives have a fitted effect of over 60% in size
#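 Quantitative HTS on tebufenozide-induced (100 nM) PC12 cells stably expressing polyQ103 Huntingtin exon 1–GFP. Reduction of bright GFP aggregates, detected by laser scanning cytometry after lysis, identified actives across the titration.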
# JMJD2E inh = qHTS Assay for Inhibitors of Human Jumonji Domain Containing 2E (JMJD2E); Lysine-specific demethylase 4E (Homo sapiens), B2RXH2; JMJD2E catalytic domain, FDH-coupled NADH fluorescence (FDH is formaldehyde dehydrogenase); Potency, µM (top dose mostly 57.1 µM), most hits filed as inhibitors; actives 1.6% (n = 230,000); note: nearly all actives have a fitted effect of over 50% in size
# HTT cytoprotect = qHTS Multiplex Assay to Identify Dual Action Probes in a Cell Model of Huntington: Cytoprotection (ATP); PC12 HTT-Q103 induced, cytoprotection, ATP luminescence, 40 h; Potency, µM (series often up to 56.4 µM), most hits filed as activators; actives 0.14% (n = 230,000); AID 1471, 2008; active = well fitted curve in the direction sought with a large enough effect; inconclusive = small, poorly fitted or top-dose-only effect, or another doubt; inactive = no such curve, though single readings can be large; an effect the other way counts as inactive or inconclusive; note: nearly all actives have a fitted effect of over 45% in size
#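 Stable PC12 Q103-GFP cells in serum-supplemented, phenol red-free DMEM; induction by tebufenozide at 100 nM final; compound dose series; cell viability quantified luminescently from ATP.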
# HPGD inh = qHTS Assay for Inhibitors of HPGD (15-Hydroxyprostaglandin Dehydrogenase). 15-hydroxyprostaglandin dehydrogenase [NAD(+)] (Homo sapiens), P15428. purified HPGD, NADH fluorescence kinetic, PGE2 substrate. Potency, µM, usual class: inhibitors. actives 4.3% (n = 150,000)
# Target sequence (P15428 whole entry, looked up): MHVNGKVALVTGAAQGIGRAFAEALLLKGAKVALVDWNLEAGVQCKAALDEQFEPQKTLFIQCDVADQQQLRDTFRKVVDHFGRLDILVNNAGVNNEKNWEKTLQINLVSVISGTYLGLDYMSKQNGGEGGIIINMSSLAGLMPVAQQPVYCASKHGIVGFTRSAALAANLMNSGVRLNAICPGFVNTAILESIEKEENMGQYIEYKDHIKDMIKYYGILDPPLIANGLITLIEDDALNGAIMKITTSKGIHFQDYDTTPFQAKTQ
#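 20 nM HPGD preincubated 15 min at room temperature with compound in 50 mM Tris-HCl pH 8, 0.01% Tween 20. Started with 1 mM NAD+ and 30 uM prostaglandin E2; NADH fluorescence (360/450 nm) read 5 times over 30-s intervals, last minus first.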
# ALDH1A1 inh = qHTS Assay for Inhibitors of Aldehyde Dehydrogenase 1 (ALDH1A1); Aldehyde dehydrogenase 1A1 (Homo sapiens), P00352; Purified ALDH1A1, NADH fluorescence, propionaldehyde substrate; Potency, µM (titrated, usually from 75.3 µM), usual class: inhibitors; actives 7.3% (n = 220,000); AID 1030, 2008
# Target sequence (P00352 whole entry, looked up): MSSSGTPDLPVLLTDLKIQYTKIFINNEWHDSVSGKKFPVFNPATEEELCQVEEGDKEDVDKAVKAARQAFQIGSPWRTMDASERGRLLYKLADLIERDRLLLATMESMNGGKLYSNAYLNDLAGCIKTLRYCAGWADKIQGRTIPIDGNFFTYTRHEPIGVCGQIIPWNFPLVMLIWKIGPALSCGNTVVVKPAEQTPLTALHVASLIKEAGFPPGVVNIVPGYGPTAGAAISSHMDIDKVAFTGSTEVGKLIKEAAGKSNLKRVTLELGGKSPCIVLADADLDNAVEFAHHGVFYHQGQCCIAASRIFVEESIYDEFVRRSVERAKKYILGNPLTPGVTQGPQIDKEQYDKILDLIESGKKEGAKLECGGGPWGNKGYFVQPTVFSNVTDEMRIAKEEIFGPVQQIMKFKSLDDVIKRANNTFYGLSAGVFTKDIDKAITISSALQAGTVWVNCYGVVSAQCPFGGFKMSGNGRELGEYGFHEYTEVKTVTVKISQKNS
# A number is an active result; n = inactive; u = inconclusive; x = no result shown; [ ] = remark or other dose. Unless noted, calls come from the whole dose curve; as a rule, active = well fitted inhibition curve with a large enough effect (not every such curve was filed as active); inconclusive = small, poorly fitted or top-dose-only effect, or another doubt; inactive = no such curve, though single readings can be large or run the other way.
SMILES,Lamin A splicing,HttQ103 aggreg,JMJD2E inh,HTT cytoprotect,HPGD inh,ALDH1A1 inh
CC(C)(O)C(O)COc1c2ccoc2cc2oc(=O)ccc12 (stereo not given),n,n,u,n,x,n
CCC1CCc2c(sc3nc(SCC(=O)NCc4ccco4)n(-c4ccccc4)c(=O)c23)C1 (stereo not given),n,n,u,n[1.9 µM],n,u
CC1CCN(S(=O)(=O)c2cnc(Cl)c(Br)c2)CC1,n,u,n,x,n,0.13µM
CC(Nc1ccccc1)c1cc(Cl)ccc1O (stereo not given),n,n,n,n[10 µM],n,n
CCOc1ccc(CC(=O)C2C(=O)CC(C)(C)CC2=O)cc1OCC,n,u,u,n,n,7.9µM
Cc1ccc(C(=O)Nc2sc3c(c2C#N)CCCCC3)cc1C,n,n,n,n[1.9 µM],u,u
CCCn1c(=O)c(C(=O)NCc2ccncc2)c(O)c2ccccc21,u,n,n,n,n,n
CCCc1cc(OC)c2c(c1)OCO2,x,x,n,n,n,u
Cc1cccc(-c2oc(C)c(C)[n+]2[O-])c1,n,n[9.22 µM],n,n,n,3.5µM
O=C(CSc1ncn[nH]1)Nc1ccc(OCc2ccccc2)cc1,n,n,n,n,x,n
COc1ccc(CC(=O)Nc2cccc(-c3nnc(-c4cccc(C)c4)o3)c2)cc1OC,u,11µM,n,n[10 µM],u,u
S=C(NCCCn1ccnc1)Nc1cccc(Cl)c1,x,n,n,n,x,u
CC(C)(C)c1ccc(S(=O)(=O)O/N=C2/CCCCC2c2ccc([N+](=O)[O-])cc2[N+](=O)[O-])cc1 (stereo not given),n,n,n,n,n,5.6µM
COc1ccc(C=O)cc1OS(=O)(=O)c1ccccc1[N+](=O)[O-],n,n,n,n[10 µM],20µM,n
O=C(Nc1ccccc1)N1CCC2(CC1)CCN(C(=O)c1ccncc1)CC2,x,x,x,n,n,n
CCCCc1c(C)nc2ccccc2c1SCCC#N,n,n,n,n[10 µM],n,7.1µM
Cc1ccc(Sc2cc(NCCCO)c([N+](=O)[O-])c3nonc23)cc1,x,n[9.22 µM],n,n[10 µM],x,x
O=C(NCCc1ccc(Cl)cc1)C1CCN(C(=O)c2sccc2-n2cccc2)CC1,n,n[9.22 µM],n,n,n,0.5µM
NC(=O)CN1C(=O)/C(=c2\sc3nc(=O)c(Cc4ccccc4)nn3c2=O)c2ccccc21,x,n[9.22 µM],n,n[10 µM],x,x
Oc1c(CN2CCOCC2)cc(COCc2ccccc2)c2cccnc12,u,u,25µM,n[10 µM],n,n
CC1(C)CC(=O)C2=C(C1)OC(N)=C(C#N)C2c1ccsc1 (stereo not given),n,n,n,n[10 µM],n,25µM
CCOC(=O)c1sc(=S)n(CC)c1NC(=O)c1ccccc1,x,n[9.22 µM],n,n[10 µM],x,x
COc1ccc2nc(NC(=O)CSC3=NCCS3)sc2c1,u,n,n,n[10 µM],n,n
CCOc1ccc(Cc2onc3c2C(=O)CCC3)cc1OCC,x,n,n,x,x,n
O=C(NC(=S)NNC(=O)[C@H]1C[C@@H]1c1ccccc1)c1cccc(F)c1,x,n[9.22 µM],n,n[10 µM],x,22µM
SMILES,Lamin A splicing,HttQ103 aggreg,JMJD2E inh,HTT cytoprotect,HPGD inh,ALDH1A1 inh
COC(=O)c1ccccc1NC(=O)CNc1cc(OC)c(OC)cc1C,u,n,u,n[10 µM],n,10µM
Cn1cc(-c2nnnn2-c2ccccc2)c(=O)c2ccccc21,n,n,n,n,n,7.08µM
COc1ccc2c(c1OC)C(=O)N1N=C(c3ccc(Cl)cc3)CC21 (stereo not given),n,n,n,n[10 µM],n,11µM
COC(=O)C(C)N1C(=O)S/C(=C\c2cc(C)n(-c3ccccn3)c2C)C1=O (stereo not given),n,n,n,n,n,22.4µM
Cc1ccc(NC(=O)c2nc[nH]c2C(=O)NCC(=O)OC(C)(C)C)cc1,x,n[9.22 µM],n,n[10 µM],x,x
CCn1c(C)c(C(C)=O)c(N2CCN(c3ccccn3)CC2)nc1=S,n,n,n,n[0.074 µM],n,n
O=C1CN(C(=O)CSc2nc(-c3ccccc3)cs2)c2ccccc2N1,u,n,n,n[10 µM],17.8µM,n
Cc1cc(C)c2nc3c(c([C@H](O)C4CCCCN4)c2c1)CC/C3=C/c1ccc(Cl)cc1 (stereo not given in full),x,x,x,x,n,n[13.5 µM]
CN(Cc1ccco1)c1cc(-c2cccc(NS(C)(=O)=O)c2)ncn1,n,x,x,n,x,u
O=C(N/N=C\c1ccc(-c2ccc([N+](=O)[O-])cc2)o1)C1COc2ccccc2O1 (stereo not given),u,n,n,x,20µM,n
O=C(CSc1nc2c([nH]c3ccccc32)c(=O)n1-c1ccc(Cl)cc1)N1CCCC1,n,x,x,x,x,x
COc1ccc(OCc2nnc(SCc3ccc(C(=O)O)cc3)o2)cc1,x,n[9.22 µM],n,n[10 µM],x,n
CCSCCCC(=O)O,x,x,x,n[10 µM],n,n[13.5 µM]
O=C(CN1CCN(c2ncc(C(F)(F)F)cc2Cl)CC1)NCCNc1ncc(C(F)(F)F)cc1Cl,n,u,n,n,n,u
O=C(c1cc(-c2ccccn2)nc2c(Cl)cccc12)N1CCN(S(=O)(=O)c2ccccc2)CC1,n,n,n,n[10 µM],n,16µM
COc1ccc(CNC(=O)c2oc3c(c2C)-c2nn(Cc4ccccc4Cl)cc2CC3)cc1,n,x,x,x,x,x
O=C(Oc1coc(CSc2ncccn2)cc1=O)c1cccc([N+](=O)[O-])c1,x,n,n,n,x,1.8µM
Cc1ccc(C2c3c(oc4ccccc4c3=O)C(=O)N2c2nncs2)cc1 (stereo not given),x,n[9.22 µM],n,n[10 µM],x,x
CCN(CC)c1ccc(/C=N/NC(=O)c2ccoc2C)c(O)c1,x,u,11µM,n[10 µM],x,x
CC(C)(C)CC(=O)NCc1ccc(F)cc1,n,n[9.22 µM],n,n,22µM,n
Clc1ccc(-c2csc(Nc3ccccc3)[n+]2Cc2ccco2)c(Cl)c1,u,u,n,n,x,18µM
C=CCSc1n[nH]c(-c2ccc(OCCCC)cc2)n1,u,n,n,n,15.8µM,n
Cn1c(SCc2ccccc2)nnc1C1CCCNC1 (stereo not given),n,n,n,n[10 µM],n,n
COc1ccc(C2C(C#N)=C(SC)NC3=C2C(=O)CC(C)(C)C3)cc1 (stereo not given),n,n,u,n,n,14µM
Cc1nc(N2CCOCC2)nc(OCCN2CCOCC2)c1[N+](=O)[O-],n,n,n,n[10 µM],n,n
CCc1cc2cccc(C)c2nc1SCC(=O)c1ccc(NC(C)=O)cc1,n,n,n,n[10 µM],n,u
CCN(CC)S(=O)(=O)c1ccc(N=NC2=C(O)CC(C)(C)CC2=O)cc1,u,n,n,n[10 µM],n,2.5µM
Cc1cccc(N2CCC(N3CCN(C4CCCCC4)C(CCO)C3)CC2)c1C (stereo not given),n,n[9.22 µM],u,u,x,3.55µM
CC(=O)c1ccc(OCc2ccc(C(=O)c3ccccc3)cc2)cc1,x,u,n,n[10 µM],x,11.2µM
CC(=O)Nc1sc2c(c1C(c1cccc(Cl)c1)N1CCN(CCO)CC1)CCCC2 (stereo not given),x,n,n,n,x,n
